Reference: PubChem BioAssay
Values without a mark were called inactive. Entries that show only a call come without a potency. For some of these results: Potency and affinity values are given separately. Activity calls are given as the source filed them. Unless noted, the rule behind the calls is not given here.

Key:
[1] = antimalarial activity against Dd2 strain (AID 2302;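 active = growth inhibition above 50% at the single 2 µM test dose, taken to imply half-maximal potency below 2 µM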); settings: P. falciparum Dd2 in RBCs, LDH growth readout, 72 h; at 2 µM; stronger effect = higher value
[2] = HepG2 cytotoxicity, primary screen, cytotoxicity control for P. falciparum antimalarial project, cell-based, ATP luminescence (AID 2303;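 active = inhibition above 50%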); settings: HepG2 viability, 24-48 h, at 10 µM, stronger effect = higher value
[3] = biological target: L-lactate dehydrogenase (Plasmodium falciparum (isolate CDC / Honduras)) (UniProt Q27743); assay: PfLDH activity inhibition – cell lysate, 3D7 strain, counter-screen for P. falciparum growth inhibition project (AID 2304); settings: P. falciparum 3D7 crude extract, LDH APAD/NBT absorbance; at 2 µM; stronger effect = higher value
Chain of L-lactate dehydrogenase (Plasmodium falciparum (isolate CDC / Honduras)) (Q27743 whole entry, looked up): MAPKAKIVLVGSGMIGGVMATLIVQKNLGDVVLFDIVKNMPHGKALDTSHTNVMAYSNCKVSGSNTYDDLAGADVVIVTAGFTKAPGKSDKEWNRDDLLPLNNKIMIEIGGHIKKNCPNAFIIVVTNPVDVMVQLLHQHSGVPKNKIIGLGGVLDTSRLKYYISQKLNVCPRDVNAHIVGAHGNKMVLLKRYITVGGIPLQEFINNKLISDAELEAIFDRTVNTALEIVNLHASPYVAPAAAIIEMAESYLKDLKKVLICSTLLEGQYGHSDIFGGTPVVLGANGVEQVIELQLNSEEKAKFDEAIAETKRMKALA

[4] = inhibition of 3D7 malaria parasite growth – strain 3D7 (AID 2306); settings: P. falciparum 3D7 erythrocytic growth, LDH absorbance, 72 h; at 2 µM; stronger effect = higher value
[5] = biological target: Calcium-dependent protein kinase 1 (Plasmodium falciparum (isolate 3D7)) (UniProt P62344); assay: PfCDPK1 kinase inhibitors, biochemical, TCAMS library (AID 1159585; cut-off not given, nearly all actives have IC50 up to about 0.98 µM;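 note: inhibitors leave more ATP so luminescence rises with inhibition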); settings: recombinant PfCDPK1, Kinase-Glo ATP depletion luminescence
Chain of Calcium-dependent protein kinase 1 (Plasmodium falciparum (isolate 3D7)) (P62344 whole entry, looked up): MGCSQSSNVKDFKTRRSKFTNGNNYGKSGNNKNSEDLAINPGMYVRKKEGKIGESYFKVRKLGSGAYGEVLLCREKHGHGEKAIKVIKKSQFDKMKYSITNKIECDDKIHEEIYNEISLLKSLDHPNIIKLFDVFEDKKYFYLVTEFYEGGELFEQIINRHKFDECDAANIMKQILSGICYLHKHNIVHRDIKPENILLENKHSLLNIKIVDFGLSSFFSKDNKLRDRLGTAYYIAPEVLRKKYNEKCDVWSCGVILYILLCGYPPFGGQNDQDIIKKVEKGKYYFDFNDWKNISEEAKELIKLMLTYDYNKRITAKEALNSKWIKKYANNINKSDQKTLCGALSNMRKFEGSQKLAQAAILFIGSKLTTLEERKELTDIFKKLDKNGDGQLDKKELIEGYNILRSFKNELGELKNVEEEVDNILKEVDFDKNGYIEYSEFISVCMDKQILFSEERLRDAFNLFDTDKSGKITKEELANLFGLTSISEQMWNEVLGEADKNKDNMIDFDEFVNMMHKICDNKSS

[6] = biological target: Plasmodium falciparum protein kinase 6 (PK6, PF3D7_1337100) (UniProt Q8IDW1); assay: PfPK6 kinase inhibitors, biochemical, TCAMS library (AID 1159586); settings: recombinant PfPK6, Kinase-Glo ATP depletion luminescence
Chain of Plasmodium falciparum protein kinase 6 (PK6, PF3D7_1337100) (Q8IDW1 1-305): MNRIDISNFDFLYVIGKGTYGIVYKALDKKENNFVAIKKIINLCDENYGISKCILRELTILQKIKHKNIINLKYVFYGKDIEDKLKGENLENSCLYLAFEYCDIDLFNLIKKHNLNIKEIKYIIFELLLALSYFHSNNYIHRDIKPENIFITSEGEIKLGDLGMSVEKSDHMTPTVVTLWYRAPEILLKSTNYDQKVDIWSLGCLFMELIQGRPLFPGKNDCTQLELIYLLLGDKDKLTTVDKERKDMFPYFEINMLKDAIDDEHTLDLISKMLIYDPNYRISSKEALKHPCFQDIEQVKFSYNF

[7] = biological target: Protein kinase 7 (PK7), Plasmodium falciparum 3D7 (PF3D7_0213400) (UniProt Q7YTF7); assay: inhibition of Plasmodium PK7 catalytic activity – biochemical, TCAMS antimalarial set, Kinase-Glo luminescence (AID 1159587); settings: recombinant PfPK7, Kinase-Glo ATP depletion luminescence
Chain of Protein kinase 7 (PK7), Plasmodium falciparum 3D7 (PF3D7_0213400) (Q7YTF7 1-343): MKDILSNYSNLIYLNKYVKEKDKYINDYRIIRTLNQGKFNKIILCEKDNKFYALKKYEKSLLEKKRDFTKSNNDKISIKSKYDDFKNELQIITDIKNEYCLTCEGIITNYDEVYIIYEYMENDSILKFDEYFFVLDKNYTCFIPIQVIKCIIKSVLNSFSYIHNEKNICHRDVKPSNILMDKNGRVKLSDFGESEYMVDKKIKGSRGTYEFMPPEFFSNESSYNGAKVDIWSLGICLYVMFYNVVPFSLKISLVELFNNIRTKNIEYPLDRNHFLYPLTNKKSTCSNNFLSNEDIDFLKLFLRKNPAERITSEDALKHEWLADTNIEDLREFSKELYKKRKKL

[8] = biological target: Calcium-dependent protein kinase 4 (Plasmodium falciparum (isolate 3D7)) (UniProt Q8IBS5); assay: PfCDPK4 kinase inhibitors, biochemical, TCAMS library (AID 1159588; cut-off not given, nearly all actives have IC50 up to about 0.91 µM); settings: recombinant PfCDPK4, Kinase-Glo ATP depletion luminescence
Chain of Calcium-dependent protein kinase 4 (Plasmodium falciparum (isolate 3D7)) (Q8IBS5 whole entry, looked up): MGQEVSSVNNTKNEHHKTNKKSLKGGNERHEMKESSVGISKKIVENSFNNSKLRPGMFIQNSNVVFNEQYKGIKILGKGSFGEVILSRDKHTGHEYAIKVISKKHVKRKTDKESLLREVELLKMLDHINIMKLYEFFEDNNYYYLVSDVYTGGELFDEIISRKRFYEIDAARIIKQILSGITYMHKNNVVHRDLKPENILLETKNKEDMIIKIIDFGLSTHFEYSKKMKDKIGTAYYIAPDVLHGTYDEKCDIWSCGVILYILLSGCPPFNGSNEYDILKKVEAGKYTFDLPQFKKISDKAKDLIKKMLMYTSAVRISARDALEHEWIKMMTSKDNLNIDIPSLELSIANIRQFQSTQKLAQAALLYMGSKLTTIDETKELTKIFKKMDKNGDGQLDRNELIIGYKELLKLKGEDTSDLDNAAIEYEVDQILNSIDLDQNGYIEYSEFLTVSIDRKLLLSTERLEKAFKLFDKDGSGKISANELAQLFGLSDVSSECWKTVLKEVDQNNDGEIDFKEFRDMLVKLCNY

| SMILES | growth inhibition [1] | inhibition [2] | inhibition [3] [%] | growth inhibition [4] | outcome [5] | outcome [6] | outcome [7] | outcome [8] |
| --- | --- | --- | --- | --- | --- | --- | --- | --- |
| CCCN(CCC)CCCN(CCCN(CCC)CCC)c1cc(C)nc(Nc2ccc3cc(Br)ccc3c2)n1 | 99% (active) | 99% (active) | 1 | 98% (active) | inactive | inactive | inactive | inactive |
| CC(C)CN1CCC(COc2ccc3ncn(-c4cc(O[C@H](C)c5ccccc5C(F)(F)F)c(C(N)=O)s4)c3c2)CC1 | 86% (active) | 46% | 7 | 97% (active) | inactive | inactive | inactive | inactive |
| CN1CCN(CCCN(Cc2csc(-c3ccc(CNCc4ccccc4)cc3)n2)S(=O)(=O)c2ccc(F)cc2)CC1 | 80% (active) | 21% | 3 | 101% (active) | inactive | inactive | inactive | inactive |
| CCOC(=O)c1cccc(N/C(N)=N/c2nc(C)cc(NCCc3ccccc3)n2)c1 | 72% (active) | 21% | -6 | 102% (active) | inactive | inactive | inactive | inactive |
| CCCN(CCCCCCNCCc1ccc(Cl)cc1)CCc1ccc(O)c(O)c1 | 11% | 26% | -3 | 91% (active) | inactive | inactive | inactive | inactive |
| O=C(Nc1ccc(Cl)cc1)Nc1cccc(-c2ccc(-c3nc4ccccc4[nH]3)cc2)c1 | 6% | 19% | -3 | 87% (active) | inactive | inactive | inactive | inactive |
| Cc1cc(C)n(-c2nc(Nc3cccc(C(F)(F)F)c3)nc(-n3nc(C)cc3C)n2)n1 | 88% (active) | -8% | -6 | 99% (active) | inactive | inactive | inactive | inactive |
| c1cc(OCCN2CCCC2)ccc1CNC1CCN(CC2CCCCC2)CC1 | 54% (active) | 15% | 5 | 101% (active) | inactive | inactive | inactive | inactive |
| Cc1cccc2[nH]c(-c3cccc(-c4cccc(NC(=O)N[C@@H]5C[C@H]5c5ccccc5)c4)c3)nc12 | 28% | -4% | -1 | 98% (active) | inactive | inactive | inactive | inactive |
| Cc1cc(NN=Cc2ccccc2Cl)c2ccc(F)cc2n1 | 100% (active) | 6% | -4 | 101% (active) | inactive | inactive | inactive | inactive |
| O=c1cc(NCCC(CNCc2cc3ccccc3o2)NCc2cc(Br)cc(Br)c2)[nH]c2ccccc12 (stereo not given) | 94% (active) | 6% | 2 | 100% (active) | inactive | inactive | inactive | inactive |
| CC(C)C(C(=O)Nc1ccc2c(c1)OCO2)c1ccc(Cl)cc1 (stereo not given) | 89% (active) | 25% | -7 | 98% (active) | inactive | inactive | inactive | inactive |
| Cc1cc(C2CCN(CCCCNC(=O)c3ccc(NC(=O)c4ccc(Cl)cc4)cc3)CC2)c(C)cc1OCc1ccncc1 | 92% (active) | 33% | 6 | 100% (active) | inactive | inactive | inactive | inactive |
| CCCc1nc2c(N3CCCN(C(=O)NC4CCCCC4)CC3)cccc2n1Cc1ccccn1 | 10% | 10% | 5 | 89% (active) | inactive | inactive | inactive | inactive |
| COCCn1c(C)nc2ccccc2c1=O | 67% (active) | -3% | -3 | 89% (active) | inactive | inactive | inactive | inactive |
| CC1(C)C(N(O)C(=O)Nc2ccc(Cl)c(Cl)c2)N(c2ccc(Cl)c(Cl)c2)C(=O)N1CCc1ccccc1 (stereo not given) | 93% (active) | 10% | -1 | 91% (active) | inactive | inactive | inactive | inactive |
| COc1ccc2nccc(N(C)CC3(O)CCN(CC(O)c4ccc5c(c4)NC(=O)CS5)CC3)c2n1 (stereo not given) | -4% | 1% | -5 | 101% (active) | inactive | inactive | inactive | inactive |
| CCCCCC(C)c1cc(O)c2c(c1)OC(C)(C)C=C2C1=CCN(Cc2ccccc2)CC1 (stereo not given) | 96% (active) | 13% | -5 | 96% (active) | inactive | inactive | inactive | inactive |
| O=C1CCCN1CCCNCc1ccc(-c2cccc(-c3nc4ccc(C(F)(F)F)cc4[nH]3)c2)cc1 | 98% (active) | 14% | 2 | 100% (active) | inactive | inactive | inactive | inactive |
| Cc1cccc2[nH]c(-c3cccc(-c4ccc(NC(=O)c5cnc[nH]5)cc4)c3)nc12 | 48% | 8% | 3 | 101% (active) | inactive | inactive | inactive | inactive |
